Assay [1] deals with Glutathione peroxidase 1 (Homo sapiens) (UniProt P07203). As to the kind of experiment: Primary qHTS Assay for Inhibitors of Recombinant Selenoprotein Glutathione Peroxidase 1 (GPX1) (AID 1845191). Also: nearly all actives have a fitted effect of over 65% in size. An outline of the steps:
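GR-coupled readout: NADPH consumption tracked by fluorescence, ex 340/em 450 nm, at t=0 and after 15 min at RT. Final mix 10 nM GPX1, 1 mM GSH, 0.5 mM CHP, 0.5 mM NADPH, 100 nM GR, 0.01% BSA, following 30 min enzyme–compound preincubation.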

Assay [2] has as its target Phospholipid hydroperoxide glutathione peroxidase GPX4 (Homo sapiens) (UniProt P36969). Briefly: Primary qHTS Assay for Inhibitors of Recombinant Selenoprotein Glutathione Peroxidase 4 (GPX4) (AID 1845192). Also: series mostly up to about 50 µM; nearly all actives have a fitted effect of over 65% in size. An outline of the steps:
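Steps: GPX4 plus compound, 30 min RT; add GR/GSH/NADPH master mix; start with cumene hydroperoxide; read 340/450 nm fluorescence at 0 and 15 min. Finals were 200 nM GPX4, 1 mM GSH, 0.5 mM CHP, 0.5 mM NADPH, 100 nM GR.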
A general note: In qHTS, concentration-response curves come from the screen itself.

Assay [3] deals with Nanoluciferase (engineered Oplophorus gracilirostris luciferase). As to the kind of experiment: Primary Nanoluciferase (NLuc) qHTS assay for identification of artifact compounds. (AID 1845222).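 Also: NLuc secreted into diluted conditioned medium of S16 cells; series mostly up to about 54 µM.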 An outline of the steps: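 S16 cell supernatant NLuc, 1:55; cpds qHTS; 15 min RT dark; Nano-Glo substrate 1:100, 5 min; luminescence; Hill fit of % inhibition.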
For assay [4], the target named is Luciferin 4-monooxygenase (Photinus pyralis) (UniProt P08659). As to the kind of experiment: Primary firefly luciferase (FLuc) qHTS assay for identification of artifact compounds. (AID 1845220). Also: nearly all actives have a fitted effect of over 60% in size. Also: potency is read from the fitted curve at half-maximal effect. The procedure, abridged: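 Enzymatic FLuc inhibition assay: compounds pre-exposed to luciferin/ATP (10 uM each) for 15 min, then purified P. pyralis enzyme at 10 nM added. Read-out: luminescence at 5 min.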

Assay [5] can be described thus: Primary fluorescence-based thiol-reactive (MSTI) qHTS assay for identification of artifact compounds. (AID 1845221). Also: nearly all actives have a fitted effect of over 65% in size. Also: potency is read from the fitted curve at half-maximal effect. The procedure, abridged:
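MSTI probe at 4 uM final in 2% DMSO/PBS pH 7.4; compounds, 1 h at room temperature in dark. Fluorescence Ex/Em 525/598 nm, normalised to Acetyl-MSTI and MSTI, fitted to 4-parameter Hill.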

SMILES strings stand for the structures. Inconclusive results are not listed. The source made the active and inactive calls. Calls follow the shape of the dose curve; as a rule, active = well fitted curve in the direction sought with a large enough effect; inconclusive = small, poorly fitted or top-dose-only effect, or another doubt; inactive = no such curve, though single readings can be large; an effect the other way counts as inactive or inconclusive.

Glutathione peroxidase 1 (Homo sapiens), sequence (P07203 whole entry, looked up): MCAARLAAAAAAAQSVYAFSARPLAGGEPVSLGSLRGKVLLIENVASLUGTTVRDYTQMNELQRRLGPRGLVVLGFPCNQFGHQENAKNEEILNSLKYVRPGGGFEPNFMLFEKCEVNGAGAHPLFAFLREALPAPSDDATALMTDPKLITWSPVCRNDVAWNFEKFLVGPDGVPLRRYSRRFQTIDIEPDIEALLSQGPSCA
Phospholipid hydroperoxide glutathione peroxidase GPX4 (Homo sapiens), sequence (P36969 whole entry, looked up): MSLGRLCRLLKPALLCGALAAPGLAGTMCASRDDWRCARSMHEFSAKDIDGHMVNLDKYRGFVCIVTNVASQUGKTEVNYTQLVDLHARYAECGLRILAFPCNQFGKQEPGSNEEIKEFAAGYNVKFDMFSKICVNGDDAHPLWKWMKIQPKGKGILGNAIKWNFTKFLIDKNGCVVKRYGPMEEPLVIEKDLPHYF

For `Cn1c(CO)c(-c2ccccc2)c2cc([N+](=O)[O-])ccc21`, the Potency result in assay [1], in assay [2] and in assay [3] was “inactive” throughout.
As to `C=C1/C(=C/C=C2\CCC[C@]3(C)[C@@H]([C@@H](C)OCCC(O)(CC)CC)CC[C@@H]23)C[C@@H](O)C[C@@H]1O`, the Potency entry in assay [1], in assay [4], in assay [5] and in assay [3] was “inactive” each time.
As for `O=C(O)c1cc(N(Cc2ccc(C3CCCCC3)cc2)C(=O)c2ccc(Oc3ccccc3)cc2)ccc1O`, the Potency entry in assay [1], in assay [4], in assay [5] and in assay [3] was “inactive” each time.
On to `Nc1nc2c(nc(Br)n2[C@@H]2O[C@@H]3COP(=O)(O)O[C@H]3[C@H]2O)c(=O)[nH]1`, for which the Potency result in assay [1], in assay [4], in assay [5] and in assay [3] was “inactive” each time.
As for `C=C1C(=O)O[C@@H]2C3C(=C(C)[C@@H](O)[C@@H](OC(=O)/C(=C/C)COC(C)=O)[C@@H]12)C(=O)[C@H]1O[C@@]31C` (stereo partly drawn), the Potency result in assay [1], in assay [4], in assay [5] and in assay [3] was “inactive” each time.
On to `O=C(NCCO)c1cccc(-c2cc(Nc3ccc(OC(F)(F)F)cc3)ncn2)c1`, for which the Potency entry in assay [1], in assay [4], in assay [5] and in assay [3] was “inactive” in each case.
As for `COc1ccc(C#Cc2ccc(C(=O)N3CCC[C@@H](O)C3)c(F)c2)cc1`, the Potency entry in assay [1], in assay [4], in assay [5] and in assay [3] was “inactive” each time.
For `Clc1ccc(Nc2nc3ccccc3c3nc(C4CCCCC4)[nH]c23)cc1Cl`, the Potency entry in assay [1], in assay [4] and in assay [5] was “inactive” in each case.
`CC[C@@H]1C[C@]1(NC(=O)[C@@H]1C[C@@H]2CN1C(=O)[C@H](C(C)(C)C)NC(=O)OCC(C)(C)CCCCc1cccc3c1CN(C3)C(=O)O2)C(=O)NS(=O)(=O)C1CC1`: the Potency result in assay [1], in assay [4], in assay [5] and in assay [3] was “inactive” throughout.
As for `COc1ccc2cc(-c3cc(-c4cc(Cl)cc(Cl)c4)nn3C(C)c3ccc(C(=O)NCCC(=O)O)cc3)ccc2c1` (stereo not drawn), the Potency result in assay [1], in assay [4], in assay [5] and in assay [3] was “inactive” in each case.
On to `O=C(Nc1ncc([N+](=O)[O-])s1)c1ccccc1O`, for which the Potency result in assay [1] is “inactive”. The Potency in assay [4] is 849 nM (active); in assay [5], 2380 nM (active).
Consider `Cc1cccc(C#Cc2cc(F)cc(C#N)c2)n1`, for which the Potency result in assay [1], in assay [4], in assay [5] and in assay [3] was “inactive” in each case.
For `COC1CC(=O)C23C(=O)NC(CC(C)C)C2C(C)C(C)=CC3/C=C(\C)CCCC1O` (stereo not drawn), the Potency entry in assay [1], in assay [4], in assay [5] and in assay [3] was “inactive” throughout.
As to `Cn1ncnc1[C@H]1c2n[nH]c(=O)c3cc(F)cc(c23)N[C@@H]1c1ccc(F)cc1`, the Potency result in assay [1], in assay [4], in assay [5] and in assay [3] was “inactive” each time.
For the compound `CC(C)NC(=O)COc1cccc(-c2nc(Nc3ccc4[nH]ncc4c3)c3ccccc3n2)c1`, the Potency entry in assay [1], in assay [4], in assay [5] and in assay [3] was “inactive” in each case.
As to `CCCCNc1ncc(-c2ccc(CN3CCOCC3)cn2)c(NC2CCC(O)CC2)n1` (stereo not drawn), the Potency result in assay [1], in assay [4], in assay [5] and in assay [3] was “inactive” throughout.
On to `CNCCCC1(c2ccccc2)OC(C)(C)c2ccccc21` (stereo not drawn), for which the Potency entry in assay [1], in assay [4], in assay [5] and in assay [3] was “inactive” each time.
For `O=C([C@@H](Cc1cccc(C(F)(F)F)c1)NS(=O)(=O)c1cc(F)c2c(c1)CCNC2)N1CCCC1`, the Potency entry in assay [1], in assay [4], in assay [5] and in assay [3] was “inactive” throughout.
As to `COc1cc(C(N)=O)nc(-c2ccccn2)c1O`, the Potency entry in assay [1], in assay [4] and in assay [3] was “inactive” each time. Further, the Potency in assay [5] was 23800 nM (active).

(Values after PubChem BioAssay (NCATS).)
